{"source": "the supplement of paper PMC6555819", "data": [{"system": "PXR:RXRa (NR concentration 270 nM, RXRa partner concentration 90 nM)", "experiment": "PBM binding z-score (relative to random genomic background probes); higher = stronger binding; sequences stand for … in GC…GCGATTGACAGCGTAGAATGAAGG", "method_in_brief": "(§1)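 Each nuclear receptor dimer, without ligand, was incubated for 1 h on custom Agilent 4×180K protein-binding microarrays. Binding was detected with antibodies against each partner (one per run), and scanned fluorescence was regression-normalized. The binding z-scores are referenced to random human genomic background probes.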", "values": [{"sequence": "TTACCAACGTGAAAGGTCGTTGATGCACGCCTTG", "PBM binding z-score": 2.14}, {"sequence": "CCTACTGCGCCACGAAAGGTCATTGATTCAGTGA", "PBM binding z-score": 5.41}, {"sequence": "TCATATAGGTAAACGTGAAAGTCGAACGATATGA", "PBM binding z-score": 0.122}, {"sequence": "GGAACGAGGGCAAAGTTGATAGCATCTGTCGACG", "PBM binding z-score": 1.14}, {"sequence": "CCTAGCAGGCCAATCTGGGTGACTCAAGGCTTGA", "PBM binding z-score": -0.581}, {"sequence": "TCTGCTGGGTCAGTTGGTCAGCTAACGAGCTGCC", "PBM binding z-score": 0.0304}, {"sequence": "CCTACTAGGTCATGGTCAGCTAATCTACAGTATG", "PBM binding z-score": 1.5}, {"sequence": "TCTGTTAGTTGAAGGGCAACCGACGAGTCCGTTT", "PBM binding z-score": 0.704}, {"sequence": "TCGGCTAGGTCAACGATGGTCAGCTAATCTGCTA", "PBM binding z-score": 1.58}, {"sequence": "AGAATGAGGTTAATAAGATCAGGGAATTGCGGTC", "PBM binding z-score": 1.06}, {"sequence": "AGAACGAGGGCAATGAGTTGATAGTACGGGTGGC", "PBM binding z-score": 2}, {"sequence": "AGTCAAAGTTCATCTAGGGAACGTAAGATATGCT", "PBM binding z-score": 4.88}, {"sequence": "ATAACGAGGGCACGCTGAGTTGATAGCAGAGTAG", "PBM binding z-score": 1.83}, {"sequence": "ATCTGTAGGTAACCAAGTTCAGTGAATGCCGAAC", "PBM binding z-score": 2.03}, {"sequence": "AGAACGAGGGCACGCTGAGTTGAGAGCAGAGTAG", "PBM binding z-score": 1.01}, {"sequence": "CTCGAAAGGTCGTGCTGAGGTGAGTATACCAAAC", "PBM binding z-score": 3.61}, {"sequence": "CAAACTAGGTCCAGAGGTCAAAGTCCGCTTCCCG", "PBM binding z-score": 5.47}, {"sequence": "CGTCCAAGGTCAAAGGTCAGTGACGAGATGACGG", "PBM binding z-score": 7.17}, {"sequence": "GGAACGAGGGCAAAGTTGATAGAATCTGTCGACG", "PBM binding z-score": 1.25}, {"sequence": "TCTTGTAGATCAATAGAGGATAAGAAAGTGCGCT", "PBM binding z-score": 0.475}, {"sequence": "CGAACCAGGTCAAGGACAGTGAATCTCCGCACGC", "PBM binding z-score": 2.01}, {"sequence": "CCGGCTAGGTCATGGTCAGCTAATCTACAGTATG", "PBM binding z-score": 1.4}, {"sequence": "ATACCAAGGTGCTCGTGAGGTCGTTGATACTAAC", "PBM binding z-score": 2.27}, {"sequence": "CCAACTAGGTCAAGGACAGTGAATCTCCGCACGC", "PBM binding z-score": 1.23}, {"sequence": "GTAACGAGGGCAAGTTGATAGCAGAGTTTGATGG", "PBM binding z-score": 0.884}, {"sequence": "TCTGCTAGGTCAGTTGGACAGCTAACGAGCTGCC", "PBM binding z-score": -0.183}, {"sequence": "AGTCAAAGCTCAGGACGAGGTAACGTAAAGCACG", "PBM binding z-score": -0.435}, {"sequence": "ACGTACGGGTCAACGAGGTTATAGCACGCGTATA", "PBM binding z-score": 5.2}, {"sequence": "CCTTACGGGTCACTGACAGGTTAGAGCATTTGGA", "PBM binding z-score": 3.32}, {"sequence": "CGAACTAGGTCATCCAGGACAGTCAATACATTGA", "PBM binding z-score": 2.25}, {"sequence": "CAAACTAGGCCAAAGGTCAAAGTCGAGCCAACCA", "PBM binding z-score": 5.56}, {"sequence": "CGTCCAAGGTCAATGTCAGTGAAAGAGACTCGAA", "PBM binding z-score": 3.36}, {"sequence": "TCTATTACTTGAAGGGCAACCGACGAGTCCGTTT", "PBM binding z-score": 1.01}, {"sequence": "TCTTGTAGATCAACAGGAGGTTAAGAACGATCGA", "PBM binding z-score": 0.722}, {"sequence": "TCATATAGGTAAATGCTAGGTGAAAGTCCGATCT", "PBM binding z-score": 0.713}, {"sequence": "TCTAGTTGGTCACGGAGGTCACACAAGACGGGTA", "PBM binding z-score": 4.55}, {"sequence": "CGAACTAGGTCATCCAAGACAGTGAATACATTGA", "PBM binding z-score": 1.67}, {"sequence": "TCTTATAGATCAACAGGAGGTTAAGAAAGATCGA", "PBM binding z-score": 0.958}, {"sequence": "CGAACTAGGTCAGAACAGGAAAGTGAAGGATGAT", "PBM binding z-score": 0.0929}, {"sequence": "ATATGTAGGTTATCGCGTCATTCAGTTTGCGCAT", "PBM binding z-score": 0.655}]}, {"system": "PXR homodimer (NR concentration 270 nM)", "experiment": "PBM binding z-score (relative to random genomic background probes); higher = stronger binding; sequences stand for … in GC…GCGATTGACAGCGTAGAATGAAGG", "method_in_brief": "as §1", "values": [{"sequence": "TTACCAACGTGAAAGGTCGTTGATGCACGCCTTG", "PBM binding z-score": 0.445}, {"sequence": "CCTACTGCGCCACGAAAGGTCATTGATTCAGTGA", "PBM binding z-score": 2.88}, {"sequence": "TCATATAGGTAAACGTGAAAGTCGAACGATATGA", "PBM binding z-score": 0.576}, {"sequence": "GGAACGAGGGCAAAGTTGATAGCATCTGTCGACG", "PBM binding z-score": -0.0271}, {"sequence": "CCTAGCAGGCCAATCTGGGTGACTCAAGGCTTGA", "PBM binding z-score": -0.777}, {"sequence": "TCTGCTGGGTCAGTTGGTCAGCTAACGAGCTGCC", "PBM binding z-score": -0.922}, {"sequence": "CCTACTAGGTCATGGTCAGCTAATCTACAGTATG", "PBM binding z-score": 0.291}, {"sequence": "TCTGTTAGTTGAAGGGCAACCGACGAGTCCGTTT", "PBM binding z-score": 1.02}, {"sequence": "TCGGCTAGGTCAACGATGGTCAGCTAATCTGCTA", "PBM binding z-score": -0.468}, {"sequence": "AGAATGAGGTTAATAAGATCAGGGAATTGCGGTC", "PBM binding z-score": 0.151}, {"sequence": "AGAACGAGGGCAATGAGTTGATAGTACGGGTGGC", "PBM binding z-score": 6.24}, {"sequence": "AGTCAAAGTTCATCTAGGGAACGTAAGATATGCT", "PBM binding z-score": 4.28}, {"sequence": "ATAACGAGGGCACGCTGAGTTGATAGCAGAGTAG", "PBM binding z-score": 0.518}, {"sequence": "ATCTGTAGGTAACCAAGTTCAGTGAATGCCGAAC", "PBM binding z-score": 1.73}, {"sequence": "AGAACGAGGGCACGCTGAGTTGAGAGCAGAGTAG", "PBM binding z-score": 0.0274}, {"sequence": "CTCGAAAGGTCGTGCTGAGGTGAGTATACCAAAC", "PBM binding z-score": 0.222}, {"sequence": "CAAACTAGGTCCAGAGGTCAAAGTCCGCTTCCCG", "PBM binding z-score": 2.58}, {"sequence": "CGTCCAAGGTCAAAGGTCAGTGACGAGATGACGG", "PBM binding z-score": 2.08}, {"sequence": "GGAACGAGGGCAAAGTTGATAGAATCTGTCGACG", "PBM binding z-score": 0.121}, {"sequence": "TCTTGTAGATCAATAGAGGATAAGAAAGTGCGCT", "PBM binding z-score": 0.185}, {"sequence": "CGAACCAGGTCAAGGACAGTGAATCTCCGCACGC", "PBM binding z-score": 0.853}, {"sequence": "CCGGCTAGGTCATGGTCAGCTAATCTACAGTATG", "PBM binding z-score": -0.16}, {"sequence": "ATACCAAGGTGCTCGTGAGGTCGTTGATACTAAC", "PBM binding z-score": 0.582}, {"sequence": "CCAACTAGGTCAAGGACAGTGAATCTCCGCACGC", "PBM binding z-score": 0.209}, {"sequence": "GTAACGAGGGCAAGTTGATAGCAGAGTTTGATGG", "PBM binding z-score": 1.23}, {"sequence": "TCTGCTAGGTCAGTTGGACAGCTAACGAGCTGCC", "PBM binding z-score": -1.13}, {"sequence": "AGTCAAAGCTCAGGACGAGGTAACGTAAAGCACG", "PBM binding z-score": -0.405}, {"sequence": "ACGTACGGGTCAACGAGGTTATAGCACGCGTATA", "PBM binding z-score": 2.83}, {"sequence": "CCTTACGGGTCACTGACAGGTTAGAGCATTTGGA", "PBM binding z-score": -0.369}, {"sequence": "CGAACTAGGTCATCCAGGACAGTCAATACATTGA", "PBM binding z-score": 1.6}, {"sequence": "CAAACTAGGCCAAAGGTCAAAGTCGAGCCAACCA", "PBM binding z-score": 0.846}, {"sequence": "CGTCCAAGGTCAATGTCAGTGAAAGAGACTCGAA", "PBM binding z-score": 1.18}, {"sequence": "TCTATTACTTGAAGGGCAACCGACGAGTCCGTTT", "PBM binding z-score": 0.901}, {"sequence": "TCTTGTAGATCAACAGGAGGTTAAGAACGATCGA", "PBM binding z-score": -0.175}, {"sequence": "TCATATAGGTAAATGCTAGGTGAAAGTCCGATCT", "PBM binding z-score": 0.387}, {"sequence": "TCTAGTTGGTCACGGAGGTCACACAAGACGGGTA", "PBM binding z-score": 1.16}, {"sequence": "CGAACTAGGTCATCCAAGACAGTGAATACATTGA", "PBM binding z-score": 0.36}, {"sequence": "TCTTATAGATCAACAGGAGGTTAAGAAAGATCGA", "PBM binding z-score": 0.0264}, {"sequence": "CGAACTAGGTCAGAACAGGAAAGTGAAGGATGAT", "PBM binding z-score": -0.161}, {"sequence": "ATATGTAGGTTATCGCGTCATTCAGTTTGCGCAT", "PBM binding z-score": 0.292}]}]}
